Source: PubChem BioAssay (National Center for Advancing Translational Sciences (NCATS))
CtBP-E1A blk: CtBP/E1A binding inhibition | activity change, % (concentration not given with the values) | 340,000 compounds, 0.49% hits | AlphaScreen GST-E1A/His-CtBP binding, 1536-well; stronger effect = lower value | AID 651724; in the data active = activity change below about -65%; inconclusive = mostly about -30% to -63%
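AlphaScreen with 125 nM GST-E1A and 125 nM His-CtBP (5X stocks) in Tris pH 8.0, 300 mM NaCl, BSA, Tween 20, TCEP. Compounds preincubated 2 h at 37 deg C, then glutathione donor/nickel acceptor beads added for 1 h at 37 deg C in dark.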
TDP1 block: inhibitors of human tyrosyl-DNA phosphodiesterase TDP1; Q9NUW8; recombinant TDP1, AlphaScreen DNA substrate cleavage; Potency, µM (top dose mostly 130 µM), inactives show at the highest dose activity change, negative = inhibition, most hits filed as inhibitors; 350,000 compounds, 0.28% hits; AID 485290; note: potency is the fitted concentration of half-maximal effect; nearly all actives have a fitted effect of over 40% in size
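Recombinant E. coli-expressed Tdp1 (1 nM) preincubated with compound 15 min at RT, then 5'-biotin/3'-phosphotyrosine-FITC DNA substrate (15 nM) added for 5 min. AlphaScreen beads (10 ug/ml) added, 10 min RT; tyrosine-FITC cleavage read as signal loss.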
TDP1 cell noCPT: qHTS for Inhibitors of human tyrosyl-DNA phosphodiesterase 1 (TDP1): qHTS in cells in absence of CPT. DT40 Tdp1-/- hTDP1 cells, no CPT, ATP luminescence, 48 h. Potency, µM (doses to about 46.2 µM), for the others: at the top dose activity change, negative = growth inhibition, actives largely listed as inhibitors. 420,000 compounds, 15% hits; note: potency is the fitted concentration of half-maximal effect; nearly all actives have a fitted effect of over 55% in size
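Growth of hTDP1-complemented DT40 Tdp1-knockout cells is measured by ATP luminescence after at least 48 hr compound exposure at 37 °C, with DMSO substituting for the 20 nM CPT used in the parallel screen.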
Six1-Eya2 inh: inhibitors of human Six1/Eya2 interaction; Q15475+O00167; AlphaScreen GST-Six1/His-Eya2 binding, biochemical; stronger effect = lower value; activity change, % (test concentration not listed); 360,000 compounds, 0.56% hits; in the data active = activity change below about -65%; inconclusive = mostly about -30% to -63%
Target sequence (O00167 whole entry, looked up): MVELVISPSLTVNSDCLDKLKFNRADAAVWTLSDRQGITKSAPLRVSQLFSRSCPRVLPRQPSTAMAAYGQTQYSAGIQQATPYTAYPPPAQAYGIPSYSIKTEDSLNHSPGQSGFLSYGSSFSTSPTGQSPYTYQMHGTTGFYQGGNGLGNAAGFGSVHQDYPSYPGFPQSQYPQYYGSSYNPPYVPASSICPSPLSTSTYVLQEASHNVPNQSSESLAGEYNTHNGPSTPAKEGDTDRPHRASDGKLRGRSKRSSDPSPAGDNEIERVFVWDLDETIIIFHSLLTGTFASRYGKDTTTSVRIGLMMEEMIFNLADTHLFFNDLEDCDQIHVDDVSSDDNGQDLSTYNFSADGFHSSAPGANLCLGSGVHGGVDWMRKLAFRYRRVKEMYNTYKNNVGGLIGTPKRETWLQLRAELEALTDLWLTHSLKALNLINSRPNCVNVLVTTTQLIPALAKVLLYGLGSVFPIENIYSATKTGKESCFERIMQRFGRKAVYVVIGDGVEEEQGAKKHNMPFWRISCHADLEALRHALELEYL
Target sequence (Q15475 whole entry, looked up): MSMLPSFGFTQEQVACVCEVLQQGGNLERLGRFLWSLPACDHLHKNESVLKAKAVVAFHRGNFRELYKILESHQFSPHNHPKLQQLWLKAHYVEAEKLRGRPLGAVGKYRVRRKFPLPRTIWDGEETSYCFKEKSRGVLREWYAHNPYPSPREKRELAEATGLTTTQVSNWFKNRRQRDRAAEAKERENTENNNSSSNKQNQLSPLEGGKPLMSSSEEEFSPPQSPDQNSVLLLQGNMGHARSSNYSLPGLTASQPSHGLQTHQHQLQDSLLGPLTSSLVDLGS
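Six1/Eya2 binding was read as AlphaScreen signal after compounds were pinned into GST-Six1 plus His-tagged Eya2 (5X stock 250/500 nM) in pH 8.0 Tris/NaCl/TCEP buffer, beads added, then incubated 1 h, 37 C, dark.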
IL-1B inflam inh: inflammasome signaling inhibition, IL-1 beta readout; THP-1 LPS/ATP IL-1B secretion, AlphaLISA, 16 h; stronger effect = lower value; activity change, % at 57.5 µM; 360,000 compounds, 4.7% hits; in the data active = activity change below about -50%; inconclusive = mostly about -30% to -49%
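THP-1 cells pretreated 1 hr with compounds (up to 57.5 uM final), then stimulated with LPS (250 ng/mL final) plus ATP (1.25 mM final); secreted IL-1B measured by AlphaLISA after 16 hr, decreased signal indicating inhibition.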
TDP1 cell CPT: DT40-hTDP1 cell growth loss with CPT. 420,000 compounds, 12% hits. chicken DT40 Tdp1-/-;hTDP1 cells + 20 nM CPT, ATP luminescence, 48 h. Potency, µM (top dose mostly 46.2 µM), for inactives: at the highest dose activity change, negative = growth inhibition, hits mostly inhibitors; note: potency is the fitted concentration of half-maximal effect; nearly all actives have a fitted effect of over 55% in size
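Cell growth measured by CellTiter-Glo luminescence after a minimum 48 h, 37 C compound exposure with 20 nM CPT in Tdp1-knockout DT40 cells stably expressing hTDP1, seeded 400/well; qHTS titration format.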
Active calls of the source: *; ? = inconclusive; / = not tested or not shown; [ ] = another dose, or the depositor's remark. Hits are enriched below; roughly 18% of the tested compounds scored in any of these assays. Unless noted, calls come from the whole dose curve; as a rule, active = well fitted curve in the direction sought with a large enough effect; inconclusive = small, poorly fitted or top-dose-only effect, or another doubt; inactive = no such curve, though single readings can be large; an effect the other way counts as inactive or inconclusive. % is set by controls: 0 for no effect and ±100 for the full control effect.

SMILES | CtBP-E1A blk | TDP1 block | TDP1 cell noCPT | Six1-Eya2 inh | IL-1B inflam inh | TDP1 cell CPT
Fc1ccccc1N1CCN(C(c2cccs2)c2nnnn2CCc2ccccc2)CC1 (stereo unspecified) | -3 | 7% | ? | -6 | 0 | ?
CCc1nc2ccc(Cc3ccc4nc(CC)[nH]c4c3)cc2[nH]1 | / | / | 23µM* | -13 | -10 | 13µM*
NCC12CC3CC(C1)CC(c1ccc(Cl)cc1)(C3)C2 | / | 5% | 6.5µM* | -14 | -89* | 6.5µM*
CCOC(=O)N1CCN(S(=O)(=O)c2ccc(C(=O)Nc3nc4ccc(F)cc4s3)cc2)CC1 | -12 | 0% | 6.5µM* | 8 | -19 | 8.2µM*
COc1cc(-c2cc(-c3ccc(O)cc3)nc(N)c2C#N)ccc1O | -28 | 0% | ? | ? | -65* | -96%
Nc1c(Br)cc(Br)c2c1C(=O)c1c(cccc1S(=O)(=O)O)C2=O | -74* | / | ? | ? | -16 | -8%
O=S1(=O)CC(N2CCCC2)CN1Cc1cn(Cc2ccc(Cl)cc2)nn1 (stereo unspecified) | -1 | / | -4% | 11 | 14 | 6%
Cc1cc(Br)cn2c(Cc3cccc(Cl)c3)c(-c3ccco3)nc12 | -17 | / | 21µM* | -24 | -2 | ?
CSc1cccc(NC(=S)N2CCC(N(C)C3CCCCC3C)CC2)c1 (stereo unspecified) | -5 | 3% | ? | -18 | -69* | 10%
COc1cccc(C(=O)NCC(c2ccc3c(c2)OCO3)N2CCOCC2)c1 (stereo unspecified) | / | 7% | -17% | / | / | -19%
Cc1ccc(CNC(=O)CCCCn2c(=O)c3ccccc3n(Cc3ccc(C)cc3)c2=O)cc1 | / | -2% | -17% | / | / | -21%
CCOC(=O)c1c(NC(=S)Nc2ccc(Cl)cc2)sc2c1CCN(C)C2 | 10 | 5% | ? | -17 | -15 | 16µM*
COc1cccc(NC(=O)Cc2c(O)c3ccccc3[nH]c2=O)c1 | -2 | 0% | -22% | 2 | 22 | 4%
CCNc1ncc2nc(-c3ccc(OC)cc3)c(=O)n(CCOC)c2n1 | / | / | 6% | / | / | 4%
O=C(NCc1cccnc1)c1ccc(COc2ccc(Cl)cc2)cc1 | / | 5% | 10µM* | -5 | -15 | 16µM*
CC(=O)c1csc(-c2cccc(-c3nc4ccc(Cl)cn4c3NC3CCCCC3)c2)c1 | -4 | 0% | ? | 0 | -22 | 21µM*
N#CCCn1nc2c(c1N)CCC2 | 8 | / | 7% | 4 | 29 | 12%
CNC(=O)c1ccc2c(c1)N=C(C)c1cc(C)ccc1S2 | / | 0% | 4.6µM* | / | / | 3.7µM*
CCC(C)N1CCC2(CC1)N=c1c(c3c4c5c(C)c(O)c3c(O)c1=NC(=O)C(C)=CC=C[C@H](C)[C@H](O)[C@@H](C)[C@@H](O)[C@@H](C)[C@H](OC(C)=O)[C@H](C)[C@@H](OC)C=CO[C@@](C)(O5)C4=O)N2 (stereo partly specified) | -20 | / | 18µM* | ? | ? | 13µM*
Cc1ccc(CCNS(=O)(=O)c2cc3c(cc2Cl)NC(=O)CO3)cc1 | -1 | / | -20% | -4 | 30 | -22%
COc1cc(C(O)c2nc(/C=C/c3ccc(C(F)(F)F)cc3)cs2)ccc1F (stereo unspecified) | -21 | / | ? | 12 | -20 | ?
COc1ccc(S(=O)(=O)N2CCCCC2)cc1NC(=O)C1CC(=O)N(Cc2ccco2)C1 (stereo unspecified) | 7 | -11% | 1% | 3 | -1 | 0%
CSc1ccccc1C(=O)NCC1Cc2cc(F)cc(-c3cnccn3)c2O1 (stereo unspecified) | / | / | ? | / | / | 21µM*
Cc1ccc(-n2nnc(-c3nsc(NC(=O)c4cccc(Cl)c4)n3)c2C)cc1C | / | 3% | 3.7µM* | / | / | 5.8µM*
Fc1ccc(C2=CC(c3ccc(F)cc3)n3c(nc4ccccc43)N2)cc1 (stereo unspecified) | / | 9% | 5.2µM* | / | / | 15µM*
SMILES | CtBP-E1A blk | TDP1 block | TDP1 cell noCPT | Six1-Eya2 inh | IL-1B inflam inh | TDP1 cell CPT
CC(=O)N1c2ccccc2[C@H](C)[C@H]1C | 3 | 0% | 3% | 7 | 13 | 5%
O=C(Nc1ccc(OC(F)(F)F)cc1)c1cc(-c2ccc(Cl)cc2)on1 | / | -1% | -21% | / | / | -15%
COc1ccc(CC(=O)Nc2cc(S(=O)(=O)N3CCCCC3)ccc2C)cc1OC | -13 | 5% | 18µM* | 4 | 27 | ?
Cc1nc(CC(=O)Nc2nc(C(C)(C)C)cs2)cs1 | -3 | 0% | -25% | -1 | 14 | -10%
COc1ccc(OC)c(Nc2cc3ccccc3c(=O)[nH]2)c1 | ? | / | 1.8µM* | -6 | 63 | 1.3µM*
COC(=O)c1ccc(NC(=O)c2cc3sccc3n2C)cc1 | -7 | 4% | ? | -19 | 6 | 29µM*
COCCC(=O)N1CCCC(C(=O)c2ccc3c4c(cccc24)CC3)C1 (stereo unspecified) | / | 5% | ? | -10 | 27 | ?
Cc1cc2oc(C(=O)Nc3ccc(S(=O)(=O)N(C)c4ccccc4)cc3)cc(=O)c2cc1C | / | 0% | -3% | / | / | -14%
C/C(=C/C=N/Nc1nc(N2CCCCC2)nc(N2CCCCC2)n1)c1ccccc1 | 9 | -1% | ? | -4 | -12 | -27%
Cc1ccc(-c2nc3ccc(Cl)cn3c2CC2CCCCC2)cc1 | 4 | / | ? | -2 | -22 | -20%
COc1ccc(-c2cc(-c3ccc(O)cc3)nc(N)c2C#N)cc1 | / | / | 23µM* | -17 | -12 | ?
CCOC(=O)c1ccc(CNC(=O)Cn2nnc(-c3ccc(C)cc3)n2)o1 | 6 | 2% | -10% | 11 | -1 | -14%
N#CCSc1ccccc1NC(=O)COC(=O)C1CCN(C(=O)c2ccc(Cl)cc2)CC1 | -1 | / | -16% | -1 | 19 | 2%
O=C(Cc1ccc(-c2ccccc2)cc1)NCc1cccnc1 | -3 | -2% | 6.5µM* | -2 | 12 | 2.9µM*
Cc1ccc(CNC(=O)COC(=O)Cc2ccc(-c3ccccc3)cc2)cc1 | 4 | 3% | ? | 1 | 13 | ?
